HT1080NT lethal = kills 2HG-producing HT-1080-NT fibrosarcoma cells. HT-1080-NT fibrosarcoma viability, CellTiter-Glo ATP luminescence, 48 h. actives 1.6% (n = 360,000). AID 686970. Potency, µM (titrated, usually from 46.1 µM), most hits filed as cytotoxic;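 note: NT is the 2HG producing partner of a matched IDH1 knockdown line; nearly all actives have a fitted effect of over 55% in size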
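HT-1080-NT fibrosarcoma cells (2HG-overproducing), 750 cells/well in RPMI with 5% FBS, dosed after 2 h and incubated 48 h at 37C. CellTiter-Glo luminescence normalized to DMSO and no-cell wells; concentration-response curves fitted and classed.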
HT1080 IDH1KD tx = toxicity to HT-1080 IDH1 knockdown cells (counter line). AID 686971. Potency, µM (titrated, usually from 46.1 µM), actives largely listed as cytotoxic. HT-1080 IDH1 knockdown viability, ATP luminescence, 48 h. actives 2% (n = 360,000)
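Viability of IDH1-knockdown HT-1080 fibrosarcoma cells was assessed by CellTiter-Glo after 48 h at 37 °C with titrated compound; concentration-effect curves were classified by fit quality and response size.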
KB-V1 cytotox = kills drug-selected multidrug resistant KB-V1 cells | KB-V1 MDR cells viability, CellTiter-Glo, 72 h | Potency, µM (titrated, usually from 46.1 µM), most hits filed as cytotoxic | actives 3.4% (n = 400,000) | AID 1347076; note: nearly all actives have a fitted effect of over 60% in size
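Cytotoxicity via CellTiter-Glo luminescence after 72 h compound exposure at 37 degrees C. Cells: drug-selected KB-V1 line, DMEM phenol-red free plus 10% FBS. Compounds tested at multiple concentrations; normalized data fitted to concentration-effect curves.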
SW480 rereplic = DNA re-replication induction in SW480 cells; AID 624297; Potency, µM (titrated, usually from 46.1 µM), actives largely listed as activators; actives 1.8% (n = 340,000); SW480 DNA re-replication, Hoechst DNA content imaging, 48 h; note: nearly all actives have a fitted effect of over 55% in size
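Image-based read-out: total Hoechst fluorescence of nuclei (405 nm excitation, 500-530 nm emission), with hits raising the fraction of high-intensity nuclei. SW480 colon cells incubated 48 hr with compounds at 37 C.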
MCF10A rereplic = induces DNA re-replication in MCF 10a normal breast cells; MCF 10A DNA re-replication, Hoechst nuclear intensity, 48 h; Potency, µM (top dose mostly 46.1 µM), hits mostly activators; actives 2.9% (n = 350,000); note: nearly all actives have a fitted effect of over 50% in size
KB-3-1 tox = KB-3-1 parental cell cytotoxicity. actives 1.4% (n = 400,000). KB-3-1 viability, CellTiter-Glo ATP luminescence, 72 h. Potency, µM (doses to about 46.1 µM), most hits filed as cytotoxic. AID 1347075; note: nearly all actives have a fitted effect of over 60% in size
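Parental KB-3-1 viability, qHTS format: 72 h compound exposure, 37 °C; CellTiter-Glo; media-only wells and DMSO plates as controls; concentration-effect fits on corrected data.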
A number is an active result; – = inactive; ? = inconclusive; · = no result given; ! = a repeat was not active. Most compounds without a hit are left out; they make up all but 7.9% or so of the library. Calls come from the whole dose curve; as a rule, active = well fitted curve in the direction sought with a large enough effect; inconclusive = small, poorly fitted or top-dose-only effect, or another doubt; inactive = no such curve, though single readings can be large; an effect the other way counts as inactive or inconclusive.

SMILES	HT1080NT lethal	HT1080 IDH1KD tx	KB-V1 cytotox	SW480 rereplic	MCF10A rereplic	KB-3-1 tox
COc1ccccc1N1CCN(CCC(=O)Nc2ccc3c(c2)OCO3)CC1	–	–	20.6µM	–	–	–
CCOc1ccc(NC(=O)c2oc3ccccc3c2NC(=O)C(C)Oc2ccccc2)cc1 (stereo not given)	·	·	–	·	·	–
O=C(c1ccc(Oc2ccc(C(F)(F)F)cc2[N+](=O)[O-])cc1)N1CCOCC1	–	–	23µM	–	–	?
O=C(CSc1n[nH]c(-c2ccccc2Cl)n1)NCc1ccc(F)cc1	·	·	–	·	·	–
COCCNCCCCOc1ccccc1-c1ccccc1	–	–	?	–	–	–
COc1ccc(Cl)cc1N1C(=O)/C(=C/c2sccc2C)N=C1SCC(=O)NC1CC1	–	–	–	?	?	?
CCOC(=O)N1CCN(c2c(NCc3ccc(Cl)cc3)c(=O)c2=O)CC1	?	5.8µM	–	6.5µM	10µM	10µM
C/C(N)=C(/C#N)C(=O)COC(=O)c1cc(-c2ccc(Br)cc2)nc2ccccc12	?	?	21µM!	?	?	?
CNC(=O)CSc1nc2ccccc2c(=O)n1-c1cc(OC)ccc1OC	–	–	–	–	–	–
O=C(CSc1ccc(-c2ccco2)nn1)NCc1ccccc1Cl	–	–	20.6µM	–	–	–
Cc1c(C(=O)N2CCc3ccccc3C2)oc2ccc(S(=O)(=O)N3CC(C)CC(C)C3)cc12 (stereo not given)	–	–	?	?	–	23µM
O=C(CSc1nc2c([nH]c3ccccc32)c(=O)n1-c1cccc(C(F)(F)F)c1)N1CCc2ccccc21	·	·	?	·	·	–
COc1cccc(C2C(C#N)=C(N)Oc3cc(N)ccc32)c1OC (stereo not given)	–	–	–	–	–	–
C[C@@]12C(=O)Nc3ccc(F)cc3C(=O)N1[C@H]1c3ccccc3OC[C@@H]1[C@@H]2c1ccccc1	–	–	–	–	–	–
CCOC(=O)C(C)(C)N(Cc1ccc(Cl)cc1)S(=O)(=O)c1ccc(Cl)c([N+](=O)[O-])c1	·	·	·	?	13µM	·
COc1ccccc1N1CCN(C(=O)c2oc3ccccc3c2C)CC1	–	–	–	15µM	?	–
O=C(Nc1ccc(S(=O)(=O)NCc2ccccc2)cc1)c1ccc(Br)o1	–	–	–	–	–	–
COc1cc(-c2noc(C)c2-c2ccc3[nH]ccc3c2)cc(OC)c1OC	1µM	0.037µM	1.8µM!	2.6µM	?	1.8µM
CSc1ccc(C(=O)C2CCCN(S(=O)(=O)N(C)C)C2)cc1 (stereo not given)	–	–	21µM	–	–	?
CCOC(=O)c1c(/N=C/N(C)C)sc(C)c1C	–	–	–	–	–	–
CN1/C(=C\C(=S)NC(=O)c2cccc(Br)c2)C(C)(C)c2ccccc21	–	?	8.2µM	?	?	?
CCOc1ccc(C(=O)NCc2ccccc2)cc1Br	–	–	18µM	–	–	–
COc1ccccc1NC(=O)N1CCC(C(=O)c2ccc(F)cc2)CC1	–	–	21µM	–	–	–
CN(C)C1(CNC(=O)c2cccc(S(=O)(=O)NCc3ccccc3)c2)CCCCC1	–	?	–	–	–	–
COc1cc2c(cc1NS(=O)(=O)N1CCCCC1)oc1ccccc12	?	?	–	?	10µM	–
SMILES	HT1080NT lethal	HT1080 IDH1KD tx	KB-V1 cytotox	SW480 rereplic	MCF10A rereplic	KB-3-1 tox
CNC(=O)c1ccsc1NC(=O)c1sc2ccccc2c1Cl	?	–	–	?	29µM	–
OC(Cc1ccccc1)c1ncc(-c2ccc(Cl)cc2)[nH]1 (stereo not given)	?	?	11.6µM	·	·	?
COc1ccc(C)cc1Nc1n[n+](-c2ccccc2)c(-c2cc(OC)c(OC)cc2Br)s1	–	–	–	?	–	?
CCOC(=O)CSc1nc2c(c(=O)[nH]1)C(C)(CC)Cc1ccccc1-2 (stereo not given)	?	5.8µM	?	?	?	?
Cc1cc(=O)n(CC(=O)NCCC(C)C)c2c1c(C)nn2C	·	·	–	·	·	–
CNc1ccc(/C=C2\C=Cc3ccccc32)cc1I	·	·	?	·	·	–
Cc1ccc(-c2[nH]ncc2CNCCc2cnn(-c3ccccc3)c2)cc1C	18µM	?	–	?	?	?
O=C1[C@@H](Oc2ccccc2)[C@@H](c2cnc3ccccc3c2)N1c1ccccc1	?	21µM	–	?	?	–
CC(C)C[C@@H](CN1CCC[C@@H]1CN1C(=S)NC[C@@H]1Cc1ccccc1)N1C[C@H](Cc2ccc(O)cc2)N(CC2CCCCC2)C1=S	–	–	–	·	·	–
Cc1c(C)n(Cc2ccccc2)c2ccc(C(=O)OCCCN(C)C)cc12	15µM	13µM	?	?	21µM	?
Cc1cc(C)cc(NC(=O)c2ccc3oc(=O)c(S(=O)(=O)c4ccc(F)cc4)cc3c2)c1	·	·	–	·	·	–
NC(=O)C1CCCN(C(=O)NC2CCCCC2)C1 (stereo not given)	–	–	–	–	–	–
O=C(CCNc1ccccc1)c1cccc([N+](=O)[O-])c1	–	?	–	8.2µM	3.7µM	–
CCC(=O)Nc1ccc(N2CCN(C(=O)c3cccs3)CC2)cc1	–	–	–	–	–	–
CS(=O)(=O)c1ncc(Cl)c(C(=O)Nc2ccc3ccccc3c2)n1	9.2µM	2.9µM	–	1.2µM	?	–
O=S(=O)(c1cnc(Cl)c(Br)c1)N1CCc2ccccc21	21µM	?	–	?	?	–
COc1ccccc1-c1ccc2c(c1)O[C@@H](CN(C)C(=O)c1ccncc1)[C@H](C)CN([C@@H](C)CO)S2(=O)=O	–	–	–	·	·	–
Cc1ccc(NC2=C/C(=N/S(=O)(=O)c3cccs3)c3ccccc3C2=O)cc1	2.9µM	4.1µM	?	?	8.2µM	2.3µM
COc1ccc(C)cc1NS(=O)(=O)c1c(C(=O)N2CCCCCC2)c(C)n(C)c1C	·	·	–	·	·	–
CCCN1CCc2c(sc(NC(=O)CCS(=O)(=O)c3ccccc3)c2C(N)=O)C1	–	–	·	18.4µM	20.6µM	·
O=C(Nc1cccc(Cl)c1)c1cc(S(=O)(=O)N2CCCc3ccccc32)ccc1F	·	·	?	·	·	–
CCCCC[C@H](C)N1C[C@H](COCc2ccccc2)Oc2cc(N3CCC[C@H]3CO)ccc2S1(=O)=O	?	?	?	·	·	–
C[C@H](CO)N1C[C@H](C)[C@H](CN(C)S(=O)(=O)c2cccs2)Oc2ccc(NC(=O)Nc3ccc4c(c3)OCO4)cc2CC1=O	?	?	?	16.4µM	?	?
CN1CCN(C(=O)/C=C/c2ccc([N+](=O)[O-])cc2)CC1	–	–	–	–	?	–
Nc1nc(SCc2ccccc2)cc(SCc2ccccc2)n1	–	–	–	–	8.2µM	–
CN(C)CCCN(C(=O)c1ccc(Cl)s1)c1nc2cc3c(cc2s1)OCO3	18.4µM	?	–	?	?	–
CCSc1nnc(NC(=O)c2cc(C)nc3ccccc23)s1	–	–	–	–	–	–
OC(c1ccccc1)(c1nc(-c2cccc(C(F)(F)F)c2)cs1)C(F)(F)F (stereo not given)	23.1µM	16.4µM	?	·	·	–

Bioassay records as filed in PubChem BioAssay.
